Source: PubChem BioAssay AID1259318 (Sanford-Burnham Center for Chemical Genomics, 2017)
The whole screen tested about 370,000 compounds, of which about 3,000 (0.81%) were called active.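 Rule for the calls: active = activity above about 14% (limit read from the data; passing the limit was not always enough); inactive = the rest.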 The list comes from a sample in which actives are over-represented; it also holds similar structures and randomly drawn compounds.

target: Nuclear receptor subfamily 1 group D member 1 (Homo sapiens) (UniProt P20393); experiment: modulators of Rev-erb alpha DNA binding, primary screen, biochemical, FITC-DNA, fluorescence polarization, uHTS (AID 1259318); conditions: Rev-erbα–FITC-DNA binding, 90 min, at 10 µM, hits give high values;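 note: 0% = DMSO wells with 35 nM protein and 100% = DMSO wells with 750 nM protein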
Sequence (P20393 whole entry, looked up): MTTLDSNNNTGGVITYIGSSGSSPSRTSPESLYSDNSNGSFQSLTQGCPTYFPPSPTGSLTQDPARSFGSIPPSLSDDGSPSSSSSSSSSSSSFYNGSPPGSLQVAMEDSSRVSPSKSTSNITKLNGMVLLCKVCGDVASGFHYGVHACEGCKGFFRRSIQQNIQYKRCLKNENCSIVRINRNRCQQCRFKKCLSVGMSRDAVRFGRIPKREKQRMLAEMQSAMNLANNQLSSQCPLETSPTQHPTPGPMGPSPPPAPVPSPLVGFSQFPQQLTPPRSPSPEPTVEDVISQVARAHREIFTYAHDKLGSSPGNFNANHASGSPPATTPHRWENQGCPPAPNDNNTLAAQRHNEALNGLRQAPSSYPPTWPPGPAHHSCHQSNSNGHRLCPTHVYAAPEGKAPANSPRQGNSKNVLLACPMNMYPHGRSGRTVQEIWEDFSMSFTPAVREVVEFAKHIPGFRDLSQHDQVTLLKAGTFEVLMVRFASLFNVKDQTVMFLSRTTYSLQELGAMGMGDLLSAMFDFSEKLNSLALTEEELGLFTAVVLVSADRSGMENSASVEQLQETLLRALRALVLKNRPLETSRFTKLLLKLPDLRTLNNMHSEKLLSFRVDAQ

activity, active:
CC(C)Cn1c(CN(Cc2ccccc2)Cc2ccccc2)nc2c1c(=O)n(C)c(=O)n2C 42.6%
COCCCNc1nc2c(-c3cccc(C)c3)nnn2c2ccc(Cl)cc12 52.9%
CCOc1ccc(NC(=O)CSc2ncnc3c2sc2ccccc23)cc1 298%
O=C(CCn1c(=S)[nH]c2cc3c(cc2c1=O)OCO3)NCc1ccc(Cl)cc1 21.7%
Cn1c(=NC(=O)c2ccc3c(c2)OCCO3)sc2cc(S(C)(=O)=O)ccc21 22.9%
Cc1nc(N2CCN(c3ccccn3)CC2)c2c(C)c(C(=O)Nc3ccc(F)c(Cl)c3)sc2n1 32%

activity, inactive:
N#Cc1cccc(NC(=O)COC(=O)c2ccccc2C(=O)c2ccc(Cl)c([N+](=O)[O-])c2)c1 3.08%
Oc1c(Br)cc(/C=N/NC(=S)NCC2CCCO2)cc1Br (stereo unspecified) -2.6%
CN(CC(=O)NCCc1ccc(F)cc1)CC(=O)Nc1ccc(F)c(F)c1F -0.12%
CCN(CC)CCCNC(=O)c1ccc2c(=O)n(Cc3ccc4c(c3)OCO4)c(=S)[nH]c2c1 -2.35%
Cc1ccc2c(C)c(C(=O)N3CCC(N4CCC(C(=O)NC5CC5)CC4)CC3)oc2c1 5.47%
CC(C)(C)CC(C)(C)NCC(O)COCCOc1ccc(Br)cc1 (stereo unspecified) -2.77%
O=S1(=O)c2ccc(N3CCN(Cc4ccccc4F)CC3)cc2Oc2ccccc2CN1Cc1cn(Cc2ccc(Cl)cc2)nn1 -0.02%
CC(C)CC(=O)Nc1cc(C(F)(F)F)ccc1N1CCOCC1 -4.25%
CCc1c(C)nc2c(-c3ccccc3)c(C)nn2c1Nc1ccc(NC(C)=O)cc1 -3.83%
COC(=O)[C@]1(C)N[C@H](c2ccc(-c3ccc(Cl)c(Cl)c3)cc2)[C@@H]2C(=O)N(C)C(=O)[C@@H]21 2.33%
Cc1ccc(N=C2NC(=O)c3cccc([N+](=O)[O-])c32)cc1 -0.93%
CC(C)N(C(=O)CSc1nc(COc2ccccc2)nc2ccccc12)C(C)C 4.08%
COc1ccc(N(Cc2ccc(N(C)C)cc2)C(=O)c2ccc(S(C)(=O)=O)cc2)cc1 -2.66%
COc1ccc(Cl)cc1NC(=O)C1CC(=O)N(c2ccc(F)cc2)C1 (stereo unspecified) -2.88%
COc1cc2c(cc1NC(=O)COC(=O)/C=C/c1ccccc1)oc1ccccc12 -1.34%
COc1ccc(C(=O)OCc2cc(=O)n3ccsc3n2)cc1F 3.21%
c1ccc(-c2ccnc3nc(-n4cccc4)nn23)cc1 -4.06%
CC(C)CC(=O)N1CCN(Cc2ccccc2Br)CC1 1.77%
COC(=O)CN1C(=O)C(C)(C)Oc2ccc(C(=O)Nc3cccc(OC)c3)cc21 6.32%
COc1ccc(CN2C/C(=C/c3ccccc3)N3C(=O)C[C@@H](c4ccccc4)N=C23)c(OC)c1 -2.77%
